Assay results reported in PubChem BioAssay (NCATS).
Records with an inconclusive call do not appear. Entries that show only a call come without a potency. Activity calls are given as the source filed them. Calls come from the whole dose curve; as a rule, active = well fitted inhibition curve with a large enough effect; inconclusive = small, poorly fitted or top-dose-only effect, or effect the other way; inactive = flat fitted curve, though single readings scatter.

target: ATPase family AAA domain-containing protein 5 (Homo sapiens) (UniProt Q96QE3); assay: Validation screen for small molecules that inhibit ELG1-dependent DNA repair in human embryonic kidney (HEK293T) cells expressing luciferase-tagged ELG1 (AID 493107); details: HEK293T ELG1-luciferase level, luminescence, 5-fluorouridine co-treatment, 16 h; series mostly up to 46.1 µM; note: nearly all actives have a fitted effect of over 70% in size
Source text: NIH Molecular Libraries Probe Production Network [MLPCN]
NIH Chemical Genomics Center [NCGC]
Assay Provider: Kyungjae Myung, NHGRI, NIH
Keywords: MLPCN, qHTS, NCGC, genotoxicity, cancer
Cancer cells divide rapidly compared to normal cells in the body. During cell division, cancer cells need to duplicate their genome by DNA replication. The failure of genome duplication leads to cancer cells' death. Therefore, inhibitors of DNA replication could specifically kill cancer cells. Based on this concept, many chemotherapeutic agents were developed and have been used to treat cancer patients. However, there are a limited number of agents available in the clinical setting, and some of those that do exist have low efficacy and severe side effects. Therefore, if we can find the compounds that effectively block DNA replication either by directly damaging DNA or by inhibiting other cellular mechanisms, the options for cancer treatment will be broadened. With this in mind, we developed a quantitative high-throughput ELG1-luciferase reporter gene assay. Small molecules that specifically block ELG1 function in response to DNA damage can be identified by monitoring the suppression of luciferase activity. Since ELG1 defines a pathway for repairing DNA damage, agents blocking ELG1 function can be used to sensitize cancer cells to chemotherapeutic agents whose mechanism of action involves the induction of DNA damage.
For genotoxicity screening, 2,000 cells in 4 uL/well were dispensed into white, solid-bottom 1536-well plates using a solenoid-based dispenser. Following transfer of 1 uL 5-Fluorouridine and 23 nL compound or DMSO vehicle by a pin tool, the plates were incubated 16 hr at 37 °C and 5% CO2. 5 ul ONE-Glo (Promega) was then added to each plate and following a 30 min incubation at room temperature, luciferase activity was quantified on a ViewLux CCD-based plate reader.
Potency is the fitted concentration of half-maximal effect.

Sequence of ATPase family AAA domain-containing protein 5 (Homo sapiens) (Q96QE3 whole entry, looked up, the tested form may be a part): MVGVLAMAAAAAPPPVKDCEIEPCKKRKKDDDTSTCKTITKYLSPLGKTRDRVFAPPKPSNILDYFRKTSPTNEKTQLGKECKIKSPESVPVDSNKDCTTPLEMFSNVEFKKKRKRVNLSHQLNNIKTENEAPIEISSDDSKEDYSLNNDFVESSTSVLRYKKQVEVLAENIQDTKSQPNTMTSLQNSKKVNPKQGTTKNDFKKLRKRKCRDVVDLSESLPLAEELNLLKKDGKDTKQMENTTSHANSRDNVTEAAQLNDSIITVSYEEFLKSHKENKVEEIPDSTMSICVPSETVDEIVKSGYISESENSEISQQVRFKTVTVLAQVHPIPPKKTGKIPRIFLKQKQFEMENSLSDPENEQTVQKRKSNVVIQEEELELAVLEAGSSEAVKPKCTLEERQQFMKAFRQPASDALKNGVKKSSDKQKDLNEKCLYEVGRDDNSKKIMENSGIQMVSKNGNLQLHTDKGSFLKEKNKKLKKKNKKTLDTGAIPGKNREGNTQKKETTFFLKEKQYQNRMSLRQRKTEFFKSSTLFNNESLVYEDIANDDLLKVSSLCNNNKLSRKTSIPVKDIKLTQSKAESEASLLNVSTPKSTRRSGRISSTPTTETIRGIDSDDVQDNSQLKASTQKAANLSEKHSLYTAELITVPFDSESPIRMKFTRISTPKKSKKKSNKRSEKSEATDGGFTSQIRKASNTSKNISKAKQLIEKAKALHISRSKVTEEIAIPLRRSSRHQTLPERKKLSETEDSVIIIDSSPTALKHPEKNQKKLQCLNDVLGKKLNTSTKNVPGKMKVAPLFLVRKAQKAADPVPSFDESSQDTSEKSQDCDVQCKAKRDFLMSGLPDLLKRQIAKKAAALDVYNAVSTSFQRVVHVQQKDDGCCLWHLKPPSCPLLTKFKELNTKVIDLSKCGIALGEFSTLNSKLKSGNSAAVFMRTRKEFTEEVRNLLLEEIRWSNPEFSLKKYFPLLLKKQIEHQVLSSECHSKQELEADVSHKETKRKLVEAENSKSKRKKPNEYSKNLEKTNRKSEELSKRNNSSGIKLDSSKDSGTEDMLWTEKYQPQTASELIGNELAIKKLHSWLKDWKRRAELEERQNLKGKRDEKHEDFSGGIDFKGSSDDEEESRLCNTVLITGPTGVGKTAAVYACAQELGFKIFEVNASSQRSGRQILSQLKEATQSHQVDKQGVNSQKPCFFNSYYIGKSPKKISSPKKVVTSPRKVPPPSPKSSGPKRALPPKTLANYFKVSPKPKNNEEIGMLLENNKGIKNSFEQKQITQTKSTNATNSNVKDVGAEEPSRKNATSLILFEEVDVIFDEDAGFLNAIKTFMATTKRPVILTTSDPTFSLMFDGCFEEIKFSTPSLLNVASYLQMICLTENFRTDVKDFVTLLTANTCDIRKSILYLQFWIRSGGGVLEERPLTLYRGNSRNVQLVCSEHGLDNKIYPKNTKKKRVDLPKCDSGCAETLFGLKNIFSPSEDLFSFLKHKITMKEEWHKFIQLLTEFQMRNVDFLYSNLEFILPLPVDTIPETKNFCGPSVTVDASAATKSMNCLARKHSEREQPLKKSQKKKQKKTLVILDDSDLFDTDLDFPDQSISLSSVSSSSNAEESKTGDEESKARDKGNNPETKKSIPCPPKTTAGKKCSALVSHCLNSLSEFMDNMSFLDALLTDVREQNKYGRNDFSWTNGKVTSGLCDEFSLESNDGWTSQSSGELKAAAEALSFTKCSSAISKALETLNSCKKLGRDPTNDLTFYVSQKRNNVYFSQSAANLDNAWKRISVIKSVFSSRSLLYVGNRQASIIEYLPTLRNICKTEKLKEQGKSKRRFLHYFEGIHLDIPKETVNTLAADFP

Row | SMILES | Potency
1 | COc1ccc2c(c1)c(CC(=O)O)c(C)n2C(=O)c1ccc(Cl)cc1 | inactive
2 | O=C1N(c2ccccc2)c2ccccc2C1(Cc1ccncc1)Cc1ccncc1 | inactive
3 | COc1nc(C)nc(Cl)c1NC1=NCCN1 | inactive
4 | CC(CCc1ccc(O)cc1)NCCc1ccc(O)c(O)c1 (stereo not given) | inactive
5 | O=C(C1CCCCC1)N1CC(=O)N2CCc3ccccc3C2C1 (stereo not given) | inactive
6 | CC1COc2c(N3CCN(C)CC3)c(F)cc3c(=O)c(C(=O)O)cn1c23 (stereo not given) | inactive
7 | CN(C)c1nc(N(C)C)nc(N(C)C)n1 | inactive
8 | CC(C)Cc1ccc(C(C)C(=O)O)cc1 (stereo not given) | inactive
9 | CC(C)NCC(O)COc1ccc(CCOCC2CC2)cc1 (stereo not given) | inactive
10 | O=C1Cc2cc(CCN3CCN(c4nsc5ccccc45)CC3)c(Cl)cc2N1 | 9.2 µM (active)
11 | CCC1(C)CC(=O)NC1=O (stereo not given) | inactive
12 | Nc1ccn([C@H]2CC[C@@H](CO)O2)c(=O)n1 | inactive
13 | COc1cc2nc(N(C)CCCNC(=O)C3CCCO3)nc(N)c2cc1OC (stereo not given) | inactive
14 | CCN1CCCC1CNC(=O)c1cc(S(=O)(=O)CC)c(N)cc1OC (stereo not given) | inactive
15 | CC(C)NCC(O)c1ccc(O)c(O)c1 (stereo not given) | inactive
16 | CN1C2CCC1CC(OC(=O)C(CO)c1ccccc1)C2 (stereo not given) | inactive
17 | NC12CC3CC(CC(C3)C1)C2 | inactive
18 | CN(C)C(=O)C(CCN1CCC(O)(c2ccc(Cl)cc2)CC1)(c1ccccc1)c1ccccc1 | inactive
19 | Nc1nc2c(ncn2COC(CO)CO)c(=O)[nH]1 | inactive
20 | Cn1ccc2cc3c(cc21)CCN3C(=O)Nc1cccnc1 | inactive

Row | SMILES | Potency
21 | Clc1ccc(C(c2ccccc2Cl)C(Cl)Cl)cc1 (stereo not given) | inactive
22 | CN1CCC(=C2c3ccccc3C=Cc3ccccc32)CC1 | inactive
23 | Cn1c(=O)c2c(ncn2C)n(C)c1=O | inactive
24 | C[C@](N)(Cc1ccc(O)c(O)c1)C(=O)O | inactive
25 | Cc1cc(C(C)(C)C)cc(C)c1CC1=NCCN1 | inactive
26 | Cc1cn([C@H]2C=C[C@@H](CO)O2)c(=O)[nH]c1=O | inactive
27 | COc1ccccc1OCC(O)CN1CCN(CC(=O)Nc2c(C)cccc2C)CC1 (stereo not given) | inactive
28 | CC(C(=O)O)c1cccc(C(=O)c2ccccc2)c1 (stereo not given) | inactive
29 | Cc1cn([C@H]2C[C@H](N=[N+]=[N-])[C@@H](CO)O2)c(=O)[nH]c1=O | inactive
30 | CCC1(c2ccccc2)C(=O)NCNC1=O | inactive
31 | N[C@@H](Cc1c[nH]c2ccc(O)cc12)C(=O)O | inactive
32 | COc1ccc(C2CNC(=O)C2)cc1OC1CCCC1 (stereo not given) | inactive
33 | Clc1ccccc1C(c1ccccc1)(c1ccccc1)n1ccnc1 | inactive
34 | Cc1cc(C(C)(C)C)c(O)c(C)c1CC1=NCCN1 | inactive
35 | CS(=O)(=O)Nc1ccc([N+](=O)[O-])cc1Oc1ccccc1 | inactive
36 | CN(C)CCOC(c1ccccc1)c1ccccc1 | inactive
37 | O=C(c1ccc(F)cc1)C1CCN(CCn2c(=O)[nH]c3ccccc3c2=O)CC1 | inactive
38 | C[C@H]1c2cccc(O)c2C(O)=C2C(=O)[C@]3(O)C(O)=C(C(N)=O)C(=O)[C@@H](N(C)C)[C@@H]3[C@@H](O)[C@@H]21 | inactive
39 | NC(CO)C(=O)NNCc1ccc(O)c(O)c1O (stereo not given) | inactive
40 | CCc1cccc2c3c([nH]c12)C(CC)(CC(=O)O)OCC3 (stereo not given) | inactive
